Gal4-VP16 FLuc: VP16 counterscreen qHTS for inhibitors of ROR gamma transcriptional activity. hit rate 3.5% among 310,000. Drosophila S2 Gal4-VP16 UAS-luciferase, luminescence, 20 h. Potency, µM (doses to about 53.6 µM), without a hit: top-dose activity, negative = inhibition, actives largely listed as inhibitors;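 also: Gal4-VP16 expression switched on by copper sulfate through the metallothionein promoter; nearly all actives have a fitted effect of over 50% in size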
RORg inh: qHTS for inhibitors of ROR gamma transcriptional activity | Potency, µM (titrated, usually from 53.6 µM), inactives show at the highest dose activity change, negative = inhibition, usual class: inhibitors | hit rate 5.4% among 310,000 | AID 2551, 2010 | Nuclear receptor ROR-gamma (Mus musculus), P51450 | Drosophila S2 Gal4-RORgamma UAS-luciferase reporter, 20 h; also: nearly all actives have a fitted effect of over 60% in size
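Stable Schneider cell line, Gal4 DNA-binding domain fused to ROR gamma, UAS-luciferase. Cmpd 1 hr RT → CuSO4 700 uM final → 20 hr RT → luciferase reagent 10 min → luminescence.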
PLK1 PBD inh: qHTS for Inhibitors of PLK1-PDB (polo-like kinase 1 - polo-box domain): Primary Screen | Serine/threonine-protein kinase PLK1 (Homo sapiens), P53350 | Plk1 PBD binding of FITC phosphopeptide, fluorescence polarization | Potency, µM, for the others: max response, negative = inhibition, actives largely listed as inhibitors | hit rate 2.8% among 360,000 | AID 720504, 2013; also: series mostly up to about 57 µM; nearly all actives have a fitted effect of over 65% in size
Sfp inh: qHTS Assay for Inhibitors of Bacillus subtilis Sfp phosphopantetheinyl transferase (PPTase); 4'-phosphopantetheinyl transferase ffp (Bacillus subtilis), Q9F4F7; Biochemical Sfp PPTase activity, qHTS; Potency, µM, for the others: largest response in the series, negative = inhibition, most hits filed as inhibitors; hit rate 3.5% among 310,000; AID 1490, 2009;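 also: the enzyme is Sfp with the accession as filed and its product quenches rhodamine fluorescence; 0% = enzyme reaction without inhibitor and -100% = no enzyme wells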
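Compounds were incubated with enzyme (final 15 nM) for 15 min at room temperature before substrate addition started the reaction. Fluorescence at 525 nm excitation, 598 nm emission was recorded immediately and after 30 minutes.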
ALDH1A1 inh: qHTS Assay for Inhibitors of Aldehyde Dehydrogenase 1 (ALDH1A1); Purified ALDH1A1, NADH fluorescence, propionaldehyde substrate; Potency, µM (highest dose often 75.3 µM), for inactives: at the highest dose activity, negative = inhibition, actives largely listed as inhibitors; Aldehyde dehydrogenase 1A1 (Homo sapiens), P00352; AID 1030, 2008; hit rate 7.3% among 220,000; active = well fitted inhibition curve with a large enough effect, not every such curve was filed as active; inconclusive = small, poorly fitted or top-dose-only effect, or another doubt; inactive = no such curve, though single readings can be large or run the other way;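 also: plate controls were no enzyme wells and a reference inhibitor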
Target sequence (P00352 whole entry, looked up): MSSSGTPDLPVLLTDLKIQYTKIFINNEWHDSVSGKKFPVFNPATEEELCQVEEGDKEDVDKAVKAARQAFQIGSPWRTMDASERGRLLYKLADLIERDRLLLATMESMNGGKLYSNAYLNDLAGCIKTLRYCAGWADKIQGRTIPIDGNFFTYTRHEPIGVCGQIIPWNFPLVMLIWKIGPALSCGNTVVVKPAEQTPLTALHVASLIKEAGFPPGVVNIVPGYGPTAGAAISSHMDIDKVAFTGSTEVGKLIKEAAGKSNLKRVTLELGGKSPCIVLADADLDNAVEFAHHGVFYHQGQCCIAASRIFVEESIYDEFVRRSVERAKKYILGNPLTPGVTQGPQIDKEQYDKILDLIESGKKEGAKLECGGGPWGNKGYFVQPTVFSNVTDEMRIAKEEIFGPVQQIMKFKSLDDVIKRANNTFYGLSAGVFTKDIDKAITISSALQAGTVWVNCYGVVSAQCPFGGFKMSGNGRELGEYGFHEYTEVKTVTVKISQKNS
* hit, by the source's call; [ ] = remark or other dose. Compounds with a hit are over-represented: about 12% of the library has one in this group of screens. Unless noted, calls follow the shape of the dose curve; as a rule, active = well fitted curve in the direction sought with a large enough effect; inconclusive = small, poorly fitted or top-dose-only effect, or another doubt; inactive = no such curve, though single readings can be large; an effect the other way counts as inactive or inconclusive. Unless noted, % is scaled to controls: 0 for no effect and ±100 for the full control effect; potency is read from the fitted curve at half-maximal effect.

What do the screens show for `CCCc1ccc(C(O)c2ncc(-c3ccccc3F)[nH]2)cc1` (stereo not drawn)?
PLK1 PBD inh: 3.8%

How did COCCCNc1ccn2nc(-c3ccc(OCc4ccccc4)cc3)cc2n1 do in these assays?
PLK1 PBD inh: -1.9%

What do the screens show for `CCCCCCCc1cc2c(cn1)C(=O)C(C)(OC(C)=O)C(O)=C2Cl` (stereo not drawn)?
Gal4-VP16 FLuc: 1.4%; RORg inh: 18.8%; Sfp inh: 0.8%; ALDH1A1 inh: inconclusive

How did CCOC(=O)[C@]12CCCC=C1N(Cc1ccc(Cl)cc1Cl)C(=O)[C@H](CC(=O)N1CCN(C(=O)C3CC3)CC1)C2 do in these assays?
PLK1 PBD inh: -1.4%

How did COc1ccc(CNc2ccc(C(=O)O)cc2)cc1 do in these assays?
Gal4-VP16 FLuc: 0.631µM*; RORg inh: 1.26µM*; PLK1 PBD inh: 0.3%; Sfp inh: 5.6%; ALDH1A1 inh: 12.8%

How did CCOc1ccc(NC(=O)CCN2CCCCC2)cc1 do in these assays?
Gal4-VP16 FLuc: 0.2%; RORg inh: 2.8%; PLK1 PBD inh: 0.9%; Sfp inh: 19.2%; ALDH1A1 inh: 9.4%

Results for O=C(c1cccn(Cc2ccc(C(F)(F)F)cc2)c1=O)N1CCOCC1 ?
Gal4-VP16 FLuc: -2.2%; RORg inh: -0.6%; PLK1 PBD inh: 26.7µM*; Sfp inh: 5.9%; ALDH1A1 inh: 13.5%

How did O=c1nc(N/N=C/c2c[nH]c3ccccc23)cn[nH]1 do in these assays?
Gal4-VP16 FLuc: -28.6%; RORg inh: inconclusive; PLK1 PBD inh: -5.0%; Sfp inh: 50.1µM*

Results for O=C(N/N=C/c1ccsc1)c1cc(-c2cccs2)nc2ccccc12 ?
Gal4-VP16 FLuc: 4.47µM*; RORg inh: 3.98µM*; PLK1 PBD inh: -4.7%; Sfp inh: 11.6%; ALDH1A1 inh: 114.1%

How did CC(C)C[C@@H](/C=C/S(C)(=O)=O)NC(=O)[C@H](CC(C)C)NC(=O)[C@H](CC(C)C)NC(=O)OCc1ccccc1 do in these assays?
Sfp inh: 26.2%; ALDH1A1 inh: inconclusive

What do the screens show for `O=C(C(=Cc1ccccc1)CN1CCCCC1)c1ccccc1`?
PLK1 PBD inh: -17.8%

What do the screens show for `O=C(NC(=S)Nc1ccc(CN2CCCCC2)cc1)c1ccco1`?
Gal4-VP16 FLuc: -14.1%[10 µM]; RORg inh: -29.5%; PLK1 PBD inh: -23.8%; Sfp inh: inconclusive; ALDH1A1 inh: inconclusive

Results for O=c1cc(-c2ccc(O)cc2)oc2cc(OC3OC(CO)C(O)C(O)[C@H]3O[C@@H]3OC[C@@](O)(CO)C3O)cc(O)c12 (stereo partly drawn) ?
Gal4-VP16 FLuc: 1.1%; RORg inh: 2.4%; Sfp inh: -6.2%; ALDH1A1 inh: -6.4%

What do the screens show for `Cn1c(N)nc2c(nc(OCc3ccccc3)n2[C@@H]2O[C@H](CO)[C@@H](O)[C@@H]2O)c1=O`?
ALDH1A1 inh: 2.4%[13.5 µM]

What do the screens show for `O=C1NN(C(=O)Nc2ccc(Br)cc2)C(c2ccccc2)C1c1ccccc1` (stereo not drawn)?
Gal4-VP16 FLuc: 4.9%; RORg inh: 8.1%; Sfp inh: 8.3%

Results for Cc1cc(C)nc(N/N=C/c2ccco2)n1 ?
Gal4-VP16 FLuc: 14.3%; RORg inh: 23.0%; PLK1 PBD inh: -6.1%; Sfp inh: 5.4%; ALDH1A1 inh: 4.0%

How did S=c1[nH]nc(-c2cc(-c3ccccc3)n[nH]2)n1/N=C/C(Br)=C/c1ccccc1 do in these assays?
Gal4-VP16 FLuc: inconclusive; RORg inh: inconclusive; PLK1 PBD inh: inconclusive; Sfp inh: inconclusive; ALDH1A1 inh: 16.3%

What do the screens show for `COc1ccc(/C(O)=C2/C(=O)C(=O)N(CCN3CCOCC3)C2c2ccccn2)cc1` (stereo not drawn)?
Gal4-VP16 FLuc: 2.2%; RORg inh: inconclusive; PLK1 PBD inh: inconclusive; Sfp inh: 50.1µM*; ALDH1A1 inh: 22.4µM*

How did CCN(CC)C(=O)C1=C(C)N(Cc2ccc(OC)cc2)C(=O)C(CC(=O)NC2CCCC2)C1 (stereo not drawn) do in these assays?
PLK1 PBD inh: 3.7%

Results for CC(Nc1ccc(Br)cn1)c1cc(Cl)ccc1O (stereo not drawn) ?
Gal4-VP16 FLuc: 0.5%[0.365 µM]; RORg inh: -11.3%; PLK1 PBD inh: 26.7µM*; Sfp inh: 8.7%; ALDH1A1 inh: -13.8%

What do the screens show for `Cc1sc2nc(CSc3ncn[nH]3)[nH]c(=O)c2c1C`?
Gal4-VP16 FLuc: 0.7%; RORg inh: 0.4%; PLK1 PBD inh: -15.6%; Sfp inh: 6.9%; ALDH1A1 inh: inconclusive

What do the screens show for `Cc1ccc(NC(=O)c2sc(=S)n(-c3cc(C)ccc3F)c2N)cc1`?
Gal4-VP16 FLuc: 3.9%; RORg inh: 4.0%; PLK1 PBD inh: 11.9µM*; Sfp inh: 50.1µM*; ALDH1A1 inh: 12.6µM*

What do the screens show for `O=C1NC(=S)N(c2cccc(Cl)c2)C12CCCCC2`?
Gal4-VP16 FLuc: inconclusive; RORg inh: 12.6µM*; PLK1 PBD inh: -19.8%; Sfp inh: 5.4%; ALDH1A1 inh: -4.0%

Results for Cc1ccccc1C(=O)Nc1ccccc1-c1nnn(CC(=O)Nc2ccc3c(c2)OCCO3)n1 ?
Gal4-VP16 FLuc: -9.3%; RORg inh: -0.9%; PLK1 PBD inh: -12.6%; Sfp inh: 56.2µM*; ALDH1A1 inh: inconclusive

What do the screens show for `Cn1c(O)c(N=NC(N)=S)c2ccccc21`?
Gal4-VP16 FLuc: 3.16µM*; RORg inh: 1.12µM*; Sfp inh: inconclusive

How did CN(C)c1ccc(C(C(=O)NC(C)(C)C)N(C(=O)c2csnn2)C2CC2)cc1 (stereo not drawn) do in these assays?
Gal4-VP16 FLuc: -2.4%; RORg inh: 30.0%; PLK1 PBD inh: -2.6%; Sfp inh: -15.1%; ALDH1A1 inh: 5.62µM*

Results for O=C(Nc1nnc(C2=COCCO2)o1)c1ccc(S(=O)(=O)N2CCOCC2)cc1 ?
Gal4-VP16 FLuc: -2.1%; RORg inh: 11.2µM*; PLK1 PBD inh: -1.9%; Sfp inh: -9.3%; ALDH1A1 inh: inconclusive

How did Cc1cc(/C=N/n2cnnc2)c(C)n1-c1ccc(Cl)cc1 do in these assays?
Gal4-VP16 FLuc: -13.6%; RORg inh: 23.4%; PLK1 PBD inh: -9.6%; Sfp inh: -8.8%; ALDH1A1 inh: inconclusive

Results for COc1ccc(C(C)=O)cc1COC(=O)c1c(C)noc1C ?
Gal4-VP16 FLuc: -0.9%; RORg inh: -12.3%; PLK1 PBD inh: -14.5%; Sfp inh: 1.5%; ALDH1A1 inh: 22.4µM*

How did CCC(=O)N1CCC(C)(C(=O)NCc2ccc(F)cc2)C1 (stereo not drawn) do in these assays?
PLK1 PBD inh: -3.5%

How did Cc1cccc(C)c1NC(=O)C(c1ccccc1)N1CCC(c2ccccc2)CC1 (stereo not drawn) do in these assays?
PLK1 PBD inh: -1.9%

Results for O=C(O)c1cccnc1SC1CC(=O)N(Cc2ccccc2)C1=O (stereo not drawn) ?
Gal4-VP16 FLuc: 9.0%; RORg inh: -2.5%; PLK1 PBD inh: 3.77µM*; Sfp inh: 17.6%; ALDH1A1 inh: -8.8%
